Assay [1] is described as follows: CCTE_Harrill_HTTr_Viability_DMEM_6hr: (Pilot) CCTE's 6-hour Cell Viability Assessment for the High-Throughput Transcriptomics (HTTr) Platform, in MCF-7 cells cultured in DMEM + 10% fetal bovine serum, Harrill Lab (AID 2283973). The method in brief:
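MCF-7 cells in DMEM + 10% FBS, eight-point dilution series, 6 h exposure. Membrane integrity by propidium iodide exclusion with high-content imaging; bidirectional fit versus DMSO.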

The nature of assay [2]: CCTE_Harrill_HTTr_Viability_DMEM_12hr: (Pilot) CCTE's 12-hour Cell Viability Assessment for the High-Throughput Transcriptomics (HTTr) Platform, in MCF-7 cells cultured in DMEM + 10% fetal bovine serum, Harrill Lab (AID 2283974). The method in brief: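 MCF-7 cells in DMEM + 10% FBS exposed 12 h to an eight-point dilution series; membrane integrity scored by propidium iodide exclusion with high-content imaging, bidirectional fitting versus DMSO.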

Assay [3] can be described thus: CCTE_Harrill_HTTr_Viability_DMEM_24hr: (Pilot) CCTE's 24-hour Cell Viability Assessment for the High-Throughput Transcriptomics (HTTr) Platform, in MCF-7 cells cultured in DMEM + 10% fetal bovine serum, Harrill Lab (AID 2283975). The essentials:
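MCF-7 cells in DMEM with 10% FBS exposed for 24 hours to an eight-point dilution series. Membrane integrity by propidium iodide exclusion with high content imaging; bidirectional fit against DMSO.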

The nature of assay [4]: CCTE_Harrill_HTTr_Viability_PRF_DMEM_6hr: (Pilot) CCTE's 6-hour Cell Viability Assessment for the High-Throughput Transcriptomics (HTTr) Platform, in MCF-7 cells cultured phenol red-free DMEM + 10% charcoal-stripped fetal bovine serum, Harrill Lab (AID 2283976). The method in brief: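 MCF-7 cells in phenol red-free DMEM with 10% charcoal-stripped FBS exposed 6 hours to an eight-point dilution series. Propidium iodide exclusion imaged; curves fitted bidirectionally against DMSO.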

Assay [5] is described as follows: CCTE_Harrill_HTTr_Viability_PRF_DMEM_12hr: (Pilot) CCTE's 12-hour Cell Viability Assessment for the High-Throughput Transcriptomics (HTTr) Platform, in MCF-7 cells cultured in phenol red-free DMEM + 10% charcoal-stripped fetal bovine serum, Harrill Lab (AID 2283977). The essentials:
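MCF-7 cells in phenol red-free DMEM with 10% charcoal-stripped FBS exposed 12 hours to an eight-point dilution series. Viability assessed by high-content imaging of propidium iodide exclusion; bidirectional fit versus DMSO.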

A short description of assay [6]: CCTE_Harrill_HTTr_Viability_PRF_DMEM_24hr: (Pilot) CCTE's 24-hour Cell Viability Assessment for the High-Throughput Transcriptomics (HTTr) Platform, in MCF-7 cells cultured in phenol red-free DMEM + 10% charcoal-stripped fetal bovine serum, Harrill Lab (AID 2283980). The essentials:
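MCF-7 cells in phenol red-free DMEM with 10% charcoal-stripped FBS, eight-point dilution series, 24 h exposure. Membrane integrity by propidium iodide exclusion with high content imaging; bidirectional fit vs DMSO.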

The nature of assay [7]: CCTE_Harrill_HTTr_Apoptosis_DMEM_6hr: (Pilot) CCTE's 6-hour Apoptosis Assessment for the High-Throughput Transcriptomics (HTTr) Platform, in MCF-7 cells cultured in DMEM + 10% fetal bovine serum, Harrill Lab (AID 2283981). The method in brief:
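Caspase-3/7 activation read by high content imaging with CellEvent Caspase 3/7 Green in MCF-7 cells (DMEM + 10% FBS), 6 h after dosing; eight-point dilution series. Bidirectional fitting relative to DMSO baseline.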

The nature of assay [8]: CCTE_Harrill_HTTr_Apoptosis_DMEM_12hr: (Pilot) CCTE's 12-hour Apoptosis Assessment for the High-Throughput Transcriptomics (HTTr) Platform, in MCF-7 cells cultured in DMEM + 10% fetal bovine serum, Harrill Lab (AID 2283982). The method in brief: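 MCF-7 cells in DMEM + 10% FBS, exposed 12 h to an eight-point dilution series; caspase-3/7 activation imaged with CellEvent Green. Bidirectional fit versus DMSO.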

Assay [9] in a line: CCTE_Harrill_HTTr_Apoptosis_DMEM_24hr: (Pilot) CCTE's 24-hour Apoptosis Assessment for the High-Throughput Transcriptomics (HTTr) Platform, in MCF-7 cells cultured in DMEM + 10% fetal bovine serum, Harrill Lab (AID 2283983). The method in brief:
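MCF-7 cells in DMEM + 10% FBS, eight-point dilution series, 24 h exposure. Caspase-3/7 activation imaged by high-content imaging with CellEvent Caspase 3/7 Green. Bidirectional curve fitting against DMSO baseline.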

A short description of assay [10]: CCTE_Harrill_HTTr_Apoptosis_PRF_DMEM_6hr: (Pilot) CCTE's 6-hour Apoptosis Assessment for the High-Throughput Transcriptomics (HTTr) Platform, in MCF-7 cells cultured phenol red-free DMEM + 10% charcoal-stripped fetal bovine serum, Harrill Lab (AID 2283984). The method in brief: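 MCF-7 cells in phenol red-free DMEM + 10% charcoal-stripped FBS, eight-point dilution series, 6 h exposure. Caspase-3/7 activation imaged by high-content imaging with CellEvent Caspase 3/7 Green; bidirectional fit versus DMSO baseline.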

Assay [11] is described as follows: CCTE_Harrill_HTTr_Apoptosis_PRF_DMEM_24hr: (Pilot) CCTE's 24-hour Apoptosis Assessment for the High-Throughput Transcriptomics (HTTr) Platform, in MCF-7 cells cultured in phenol red-free DMEM + 10% charcoal-stripped fetal bovine serum, Harrill Lab (AID 2283986). The method in brief:
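MCF-7 cells in phenol red-free DMEM with 10% charcoal-stripped FBS, exposed 24 h across an eight-point dilution series. Caspase-3/7 activation imaged with CellEvent Green by high content imaging; bidirectional fitting against DMSO.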

The subject of assay [12] is DIO1 (gene 1733). The assay is described as follows: CCTE_GLTED_hDIO1: CCTE's human Deiodinase 1 (DIO1) Inhibition Assay, Great Lakes Toxicology and Ecology Division (GLTED) Lab (AID 2283987; active means hit-call score of the fitted dose curve at least 0.9, where 1 is the maximum;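 further: isolated human DIO1 enzyme in a cell-free setup rather than cells; enzyme activity read as free iodide liberated from substrate via Sandell-Kolthoff colorimetry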). The essentials: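 Cell-free human DIO1 enzyme incubated 3 h with test chemical; iodide freed from substrate then measured by Sandell-Kolthoff absorbance. Run in triplicate; loss of signal relative to DMSO taken as inhibition.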

Assay [13] addresses Nucleoli Translocation, AR (gene 367) (UniProt P10275). Nature of the assay: UPITT_HCI_U2OS_AR_TIF2_Nucleoli_Antagonist: University of Pittsburgh U2OS Androgen Receptor-Transcriptional Intermediary Factor 2 (AR-TIF2) Antagonism High Content Imaging Assay for Nucleoli Translocation (AID 2283997; active means hit-call score of the fitted dose curve at least 0.9, where 1 is the maximum). The essentials: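 U2OS cells expressing RFP-tagged human AR and GFP-tagged TIF2 were imaged by high-content fluorescence microscopy for red AR signal in the nucleolar region. Compounds were screened at 20 uM final (0.2% DMSO), with activity fitted relative to DHT as baseline.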

The target is the same in assay [14]. Nature of the assay: UPITT_HCI_U2OS_AR_TIF2_Nucleoli_Agonist: University of Pittsburgh U2OS Androgen Receptor-Transcriptional Intermediary Factor 2 (AR-TIF2) Agonism High Content Imaging Assay for Nucleoli Translocation (AID 2283998; active means hit-call score of the fitted dose curve at least 0.9, where 1 is the maximum). The essentials: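 U2OS cells expressing RFP-tagged human AR and GFP-tagged TIF2; red fluorescence in nucleoli quantified by high-content imaging. Primary screen at 20 uM final (0.2% DMSO); concentration-response 0.195–50 uM (0.5% DMSO), fitted upward versus DMSO.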

Assay [15] has as its target Ratio of Nucleoli Translocation and Cytoplasm, AR (gene 367) (UniProt P10275). The assay is described as follows: UPITT_HCI_U2OS_AR_TIF2_Nucleoli_Cytoplasm_Ratio_Antagonist: University of Pittsburgh U2OS Androgen Receptor-Transcriptional Intermediary Factor 2 (AR-TIF2) Antagonism High Content Imaging Assay for Ratio of Nucleoli Translocation and Cytoplasm (AID 2283999; active means hit-call score of the fitted dose curve at least 0.9, where 1 is the maximum;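 further: antagonists lower the DHT-driven ratio of nucleolar to cytoplasmic red signal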). The essentials: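 High-content imaging quantifies the red nucleolar:cytoplasmic fluorescence ratio in U2OS cells with AR-RFP and TIF2-GFP. Final concentrations are 20 uM (screen) or 0.195–50 uM (dose response), analysed against DHT as baseline.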

For assay [16] the target is unchanged. The assay is described as follows: UPITT_HCI_U2OS_AR_TIF2_Nucleoli_Cytoplasm_Ratio_Agonist: University of Pittsburgh U2OS Androgen Receptor-Transcriptional Intermediary Factor 2 (AR-TIF2) Agonism High Content Imaging Assay for Ratio of Nucleoli Translocation and Cytoplasm (AID 2284000; active means hit-call score of the fitted dose curve at least 0.9, where 1 is the maximum;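 further: hits raise the red nucleolar to cytoplasm ratio above vehicle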). The essentials: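 U2OS cells expressing RFP-tagged human AR and GFP-tagged TIF2 were imaged by high-content fluorescence microscopy. The endpoint is the ratio of nucleolar to cytoplasmic red fluorescence, fitted for gain of signal relative to DMSO. Concentration-response spanned 0.195 to 50 uM final (0.5% DMSO).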

A short description of assay [17]: CCTE_Harrill_HTTr_Viability_MCF7: CCTE's 6-hour Cell Viability Assessment for the High-Throughput Transcriptomics (HTTr) Platform, in MCF-7 cells cultured in DMEM + 10% fetal bovine serum, Harrill Lab (AID 2284010). The method in brief: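 Viability measured through PI dye exclusion by high-content imaging at 6 h post-dosing.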
Assay [18] is described as follows: CCTE_Simmons_MITO_basal_resp_rate: CCTE's HepG2 Seahorse XF Respirometric Screening Assay at Basal Respiratory State, Simmons Lab (AID 2284001). The settings on record: actives raise or lower the signal. The essentials:
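HepG2 cells were given test chemicals at 7 concentrations, 125 nM to 100 uM final, and oxygen consumption rate was read every 6 min (3 min mix, 3 min measure) over 72 min. Basal-phase OCR was fitted bidirectionally against DMSO.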

A short description of assay [19]: CCTE_Simmons_MITO_inhib_resp_rate: CCTE's HepG2 Seahorse XF Respirometric Screening Assay at Inhibited Respiratory State [full ETC block], Simmons Lab (AID 2284006). The settings on record: actives raise or lower the signal. The essentials:
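Inhibited respiration was taken as HepG2 oxygen consumption after rotenone/antimycin A, which followed test-compound and FCCP injections. Chemicals were tested at seven final concentrations from 125 nM to 100 uM. Activity was fitted bidirectionally relative to DMSO.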

Assay [20] is described as follows: CCTE_Shafer_MEA_acute_firing_rate_mean: CCTE's Neural Acute Assay for Mean Firing Rate, Shafer Lab (AID 2284009).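 Further: analyzed for loss of signal so actives lower firing rate relative to DMSO.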 The essentials:
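Read-out: well-mean spike rate (spikes/recording length/electrodes), % change from 40 min pre-dose baseline to 40 min with compound. Rat cortical cultures, DIV 13 or 15, 37 C; 0.03-40 uM; DMSO as negative control.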

Records with an inconclusive call do not appear. Calls of active or inactive are those of the source. How the source made its calls, unless noted: active means hit-call score of the fitted dose curve at least 0.9, where 1 is the maximum; inactive means score below 0.9.

Outcome and AC50 data for three molecules are collected here from PubChem BioAssay (EPA / NIEHS).

Nucleoli Translocation, AR (gene 367), sequence (P10275 whole entry, looked up): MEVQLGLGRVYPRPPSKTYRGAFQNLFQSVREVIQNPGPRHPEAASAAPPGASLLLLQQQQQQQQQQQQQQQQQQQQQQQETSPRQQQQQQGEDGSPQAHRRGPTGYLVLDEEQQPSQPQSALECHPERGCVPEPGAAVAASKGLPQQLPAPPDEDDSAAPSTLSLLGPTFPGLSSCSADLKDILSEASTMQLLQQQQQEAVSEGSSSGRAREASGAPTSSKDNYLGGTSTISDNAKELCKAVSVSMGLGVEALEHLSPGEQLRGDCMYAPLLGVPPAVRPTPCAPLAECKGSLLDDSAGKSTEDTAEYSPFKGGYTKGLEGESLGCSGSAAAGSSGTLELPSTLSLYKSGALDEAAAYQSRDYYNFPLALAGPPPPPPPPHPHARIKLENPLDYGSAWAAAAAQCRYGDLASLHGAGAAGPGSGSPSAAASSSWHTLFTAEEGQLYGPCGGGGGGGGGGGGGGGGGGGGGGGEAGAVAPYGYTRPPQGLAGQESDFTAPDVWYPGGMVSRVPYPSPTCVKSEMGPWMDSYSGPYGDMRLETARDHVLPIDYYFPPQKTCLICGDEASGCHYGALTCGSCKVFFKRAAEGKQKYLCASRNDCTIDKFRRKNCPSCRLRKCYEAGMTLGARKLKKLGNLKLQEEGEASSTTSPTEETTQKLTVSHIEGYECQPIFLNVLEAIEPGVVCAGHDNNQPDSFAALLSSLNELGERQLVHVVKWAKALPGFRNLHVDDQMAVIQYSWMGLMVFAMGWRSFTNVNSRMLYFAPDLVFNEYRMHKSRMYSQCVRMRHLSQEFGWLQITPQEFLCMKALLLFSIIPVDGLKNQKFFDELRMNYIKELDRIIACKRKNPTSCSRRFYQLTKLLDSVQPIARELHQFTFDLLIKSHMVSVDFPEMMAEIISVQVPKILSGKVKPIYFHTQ
Ratio of Nucleoli Translocation and Cytoplasm, AR (gene 367), sequence (P10275 whole entry, looked up): as above

Usually AC50 stands for the midpoint of the concentration-response curve, whichever way the signal moves. Turning to `Cc1oc(-c2ccccc2)nc1CCOc1ccc(C[C@H](Nc2ccccc2C(=O)c2ccccc2)C(=O)O)cc1`, the outcome in assay [1], in [2], in assay [3], in assay [4], in [5] and in assay [6] was inactive. For the same molecule, the outcome in assay [7], in assay [8], in [9], in [10], in [11] and in assay [14] was inactive. Also, the result in assay [15], in assay [16] and in assay [17] was inactive. The AC50 was 72.1 µM (active) in [12] and 67.6 µM (active) in [13].

Regarding `CCCCCCCCCCCCN1CCCC1=O`, the AC50 in assay [12] is 159 µM (active); in assay [18], 31.4 µM (active). Also, the outcome in assay [19], in assay [20] and in assay [17] was inactive.

On to `CCCCCCCCCCCCc1ccccc1S(=O)(=O)O`, for which the AC50 is 96.3 µM (active) in assay [12], 83 µM (active) in [13], 90.7 µM (active) in assay [14] and 90.9 µM (active) in [16]. Further, the result in [15], in [20] and in assay [17] was inactive.
